Results filed as inconclusive are left out. A call without a number means that no potency is given here. The source made the active and inactive calls. The call rests on the fitted dose curve; in most records, active means well fitted cell-killing curve with a large enough effect; inconclusive means small, poorly fitted or top-dose-only effect, or effect the other way; inactive means flat fitted curve, though single readings scatter.
system: Hek293T; assay: Primary qHTS to identify gynecologic anti-cancer compounds using libraries of approved drugs and bioactive compounds (AID 1345084); conditions: Gynecologic cancer cell panel viability, ATPlite luminescence, 48 h, control line for the selectivity index; series mostly up to 57.5 µM; further: nearly all actives have a fitted effect of over 55% in size
How it was run: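 Cells, 1,000 per well, were allowed to settle for 16 h at 37 C before compound addition. Five concentrations were tested for 48 h, and viability was read by ATPlite luminescence after 15 min at room temperature.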

Structure (SMILES)	Potency
O=C(NCC1CCCCN1)c1cc(OCC(F)(F)F)ccc1OCC(F)(F)F (stereo not drawn)	inactive
O=C(OC1C[C@H]2CC[C@@H](C1)[N+]21CCCC1)C(O)(c1ccccc1)c1ccccc1 (stereo partly drawn)	inactive
CCC(C)(Oc1ccc(C2(c3ccc(OC(C)(CC)C(=O)O)cc3)CCCCC2)cc1)C(=O)O (stereo not drawn)	inactive
Oc1ccc(OCc2ccccc2)cc1	inactive
CCOC(=O)c1c(C)n(C)c2ccc(O)cc12	inactive
CC(C)c1nc(CN(C)C(=O)N[C@H](C(=O)N[C@@H](Cc2ccccc2)C[C@H](O)[C@H](Cc2ccccc2)NC(=O)OCc2cncs2)C(C)C)cs1	inactive
N=C(N)c1ccc2cc(OC(=O)c3ccc(N=C(N)N)cc3)ccc2c1	inactive
Cc1cc(=O)oc2cc(O)ccc12	inactive
c1cnc2cc3c(cc2n1)C1CNCC3C1	inactive
Clc1ccc(C(Cn2ccnc2)OCc2ccsc2Cl)c(Cl)c1 (stereo not drawn)	inactive
CN(C)C(=O)COC(=O)Cc1ccc(OC(=O)c2ccc(N=C(N)N)cc2)cc1	inactive
CC1=C(C)C(=O)C(C(CCCCCC(=O)O)c2ccccc2)=C(C)C1=O (stereo not drawn)	inactive
Cn1c(NCCN(CCO)CCCc2ccc([N+](=O)[O-])cc2)cc(=O)n(C)c1=O	inactive
O=C(O)c1cn(-c2ccc(F)cc2)c2cc(N3CCNCC3)c(F)cc2c1=O	inactive
CC(C)[C@H](N)C(=O)OCCOCn1cnc2c(=O)[nH]c(N)nc21	inactive
Nc1ccc(S(N)(=O)=O)cc1	inactive
COc1cc(OC)c(C(=O)CCCN2CCCC2)c(OC)c1	inactive
O=C(NOCC1CC1)c1ccc(F)c(F)c1Nc1ccc(I)cc1Cl	inactive

— PubChem BioAssay (NCATS)
